1 molecule from ChEMBL document CHEMBL4513143, “CO-ADD screening of University of Natural Resources and Life (Austria) compounds” can be followed below.

Assay [1] concerns Klebsiella pneumoniae. The conditions noted are these: Concentration 32 ug.mL-1; ASSAY_TEST Inhibition of Bacterial Growth; detection method Absorption (OD600); MEDIA CAMHB; plate type 384well; NBS; CORNING #3640; time 18 hr.
Assay [2] concerns Candida albicans. As to conditions: 32 ug/mL.
The test system of assay [3] is Cryptococcus neoformans. The conditions noted are these: Concentration 32 ug.mL-1; ASSAY_TEST Inhibition of Fungal Growth; detection method Resazurin; Absorption (OD600-OD570); plate type 384well; NBS; CORNING #3640.

Entries with a potency or affinity are not part of this list.

Turning to `[N-]=[N+]=NC[C@H]1OC(O)[C@@H](O)[C@@H]1O` (stereo partly drawn), the Inhibition in assay [1] was 29.69%; in assay [2], 3.08%; in assay [3], -7.43%.
